Records with an inconclusive call do not appear. Calls of active or inactive are those of the source. Unless noted, calls follow the shape of the dose curve; as a rule, active = well fitted curve in the direction sought with a large enough effect; inconclusive = small, poorly fitted or top-dose-only effect, or another doubt; inactive = no such curve, though single readings can be large; an effect the other way counts as inactive or inconclusive.
Columns and labels:
[1] = target: Estrogen receptor (Homo sapiens) (UniProt P03372); assay: qHTS assay for small molecule agonists of estrogen receptor alpha signaling (AID 588514; calls by dose curve;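 also: 0% = vehicle only and 100% = reference agonist; nearly all actives have a fitted effect of over 70% in size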)
Summary of the method: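 Fluorescence from CCF4 cleavage reports ER-alpha-driven beta-lactamase expression in HEK 293 cells treated 18 hrs at 37 C. Data normalized to 17-beta-estradiol (20 nM) and DMSO, fitted to Hill equation.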

[2] = target: Bile acid receptor (Homo sapiens) (UniProt Q96RI1); assay: qHTS assay for small molecule antagonists of farnesoid X receptor signaling (AID 588526; calls by dose curve; also: % is scaled to controls: 0 for no effect and ±100 for the full control effect)
Summary of the method: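 Antagonist mode: titrated compounds tested against chenodeoxycholic acid stimulation (normalized to 50 uM CDCA and DMSO) in GeneBLAzer HEK293T cells for 16 h. Beta-lactamase read by CCF4 fluorescence; IC50 from Hill fits.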

[3] = target: Bile acid receptor (Homo sapiens) (UniProt Q96RI1); assay: qHTS assay for small molecule agonists of farnesoid X receptor signaling (AID 588527; calls by dose curve;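 also: series mostly up to about 77 µM; 0% = vehicle basal and 100% = reference agonist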); conditions: HEK293T FXR-UAS-bla, beta-lactamase ratio, 16 h; activation: stronger effect = higher value
Summary of the method: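 Agonist-mode beta-lactamase reporter in GeneBLAzer FXR-UAS-bla HEK293T cells, titration up to 92 uM, 16 h exposure at 37 C, CCF4 fluorescence. Response scaled to DMSO (0%) and 100 uM chenodeoxycholic acid (100%), then Hill-fitted for EC50 and efficacy.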

[4] = target: Glucocorticoid receptor (Homo sapiens) (UniProt P04150); assay: qHTS assay for small molecule agonists of glucocorticoid receptor signaling (AID 588532; active = well fitted curve in the direction sought with a large enough effect in the signal ratio, with a control signal flat; the % refers to the signal ratio;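 also: 100% = dexamethasone at 0.1 µM and 0% = DMSO only wells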); conditions: HeLa MMTV-bla, beta-lactamase ratio, agonist, 18 h; stronger effect = higher value; percent of dexamethasone control, DMSO zero
Summary of the method: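 MMTV-bla HeLa beta-lactamase reporter cells in 1% charcoal/dextran FBS medium, compounds up to 92 uM for 18 h at 37 C, CCF4 readout; normalized to 0.1 uM dexamethasone (100%), EC50 and efficacy from Hill fits.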

[5] = target: Glucocorticoid receptor (Homo sapiens) (UniProt P04150); assay: qHTS assay for small molecule antagonists of glucocorticoid receptor signaling (AID 588533; active = well fitted inhibition curve with a large enough effect in the signal ratio, with a control signal flat, not every such curve was filed as active; the % refers to the signal ratio; also: % is scaled to controls: 0 for no effect and ±100 for the full control effect)
Summary of the method: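 Antagonist-mode qHTS: compound titrations added to GRE-bla HeLa cells, then dexamethasone 2 nM final; 18 h, 37 C. CCF4 FRET fluorescence normalized to dexamethasone and DMSO; IC50 from Hill fit.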

[6] = target: Peroxisome proliferator-activated receptor delta (Homo sapiens) (UniProt Q03181); assay: qHTS assay for small molecule agonists of peroxisome proliferator-activated receptor delta signaling (AID 588534; calls by dose curve;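 also: 0% = DMSO basal wells and 100% = positive control agonist at 10 µM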)
Summary of the method: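 EC50 and efficacy values derive from Hill fits of a concentration series in a beta-lactamase reporter cell assay. Exposure is 18 hrs at 37 C, with CCF4 fluorescence as the readout.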

[7] = qHTS assay for small molecule antagonists of peroxisome proliferator-activated receptor delta signaling (AID 588535; active = well fitted inhibition curve with a large enough effect in the signal ratio, with a control signal flat, not every such curve was filed as active; the % refers to the signal ratio;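 as to max response: cells co-treated with a PPAR-delta agonist as stimulator during compound exposure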); conditions: HEK293T PPARd-UAS-bla, beta-lactamase FRET ratio, 18 h; 460 nm channel
Summary of the method: (§1)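 Beta-lactamase reporter read-out (405 nm excitation, 460/530 nm emission) after CCF4 loading for 2 hrs at RT. HEK293T PPAR-delta-UAS-bla cells, 2% charcoal/dextran FBS, compounds for 18 hrs at 37 C. Hill fit gave IC50 and efficacy.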

[8] = target: Peroxisome proliferator-activated receptor delta (Homo sapiens) (UniProt Q03181); assay: as above
Summary of the method: as §1

[9] = target: Peroxisome proliferator-activated receptor gamma (Homo sapiens) (UniProt P37231); assay: qHTS assay for small molecule agonists of peroxisome proliferator-activated receptor gamma signaling (AID 588536; active = well fitted curve in the direction sought with a large enough effect in the signal ratio, with a control signal flat, not every such curve was filed as active; the % refers to the signal ratio;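 also: 0% = DMSO basal wells and 100% = rosiglitazone at 2 µM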)
Summary of the method: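 This is an agonist-mode beta-lactamase reporter assay in HEK293 PPAR-gamma-UAS-bla cells with 1% charcoal/dextran FBS. Compound titrations ran 16 h at 37 C before CCF4 detection. EC50 and efficacy are Hill fits scaled to 2 uM rosiglitazone (100%) and DMSO basal.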

[10] = target: Peroxisome proliferator-activated receptor gamma (Homo sapiens) (UniProt P37231); assay: qHTS assay for small molecule antagonists of peroxisome proliferator-activated receptor gamma signaling (AID 588537; active = well fitted inhibition curve with a large enough effect in the signal ratio, with a control signal flat, not every such curve was filed as active; the % refers to the signal ratio;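 also: reporter cells co-stimulated with 50 nM rosiglitazone agonist during compound treatment; % of control where 0% means no effect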)
Summary of the method: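 Read-out: CCF4 fluorescence (ex 405, em 460/530 nm) after 2 h at RT. Cells were HEK293 carrying a UAS-bla reporter and treated 16 h at 37 C with compound plus rosiglitazone (50 nM final). Normalized to rosiglitazone and DMSO.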

[11] = target: Vitamin D3 receptor (Homo sapiens) (UniProt P11473); assay: qHTS assay for small molecule antagonists of vitamin D receptor signaling (AID 588541; calls by dose curve;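 also: receptor activated by calcitriol during compound treatment; series mostly up to about 77 µM; % is scaled to controls: 0 for no effect and ±100 for the full control effect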)
Summary of the method: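 VDR-UAS-bla HEK293T cells in 2% charcoal-stripped FBS were stimulated with 1-alpha,25-dihydroxyvitamin D3 (3 nM final) plus compound for 16 h at 37 C. The beta-lactamase CCF4 readout was normalized to 50 nM agonist and DMSO, and Hill fits gave IC50.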

[12] = target: Vitamin D3 receptor (Homo sapiens) (UniProt P11473); assay: qHTS assay for small molecule agonists of vitamin D receptor signaling (AID 588543; calls by dose curve;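 also: 0% = DMSO basal and 100% = reference agonist control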)
Summary of the method: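 VDR-UAS-bla HEK293T cells, 2000/well, 2% charcoal-stripped FBS; compound titration 16 h at 37 C; CCF4 beta-lactamase ratio read. Normalized to 50 nM 1-alpha,25-dihydroxyvitamin D3 (100%) and DMSO; Hill fit gives EC50, efficacy.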

[13] = qHTS assay for small molecule agonists of retinoid X receptor alpha signaling (AID 588544; calls by dose curve;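 as to activation: 0% = DMSO basal wells and 100% = reference agonist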); conditions: HEK293T RXRa-UAS-bla, beta-lactamase reporter, 18 h; 530 nm emission
[14] = target: Retinoic acid receptor RXR-alpha (Homo sapiens) (UniProt P19793); assay: as above
[15] = target: Thyroid hormone receptor beta (Homo sapiens) (UniProt P10828); assay: qHTS assay for small molecule agonists of thyroid hormone receptor beta signaling (AID 588545; calls by dose curve;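 also: 0% = DMSO only and 100% = 10 nM T3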)
Summary of the method: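 TR-UAS-bla-GripTite HEK 293 cells in medium with 2% charcoal/dextran FBS, 0.1 mM NEAA and 1 mM sodium pyruvate were treated with titrated compounds for 18 hrs at 37 C. Beta-lactamase reporter was read with CCF4 dye (ex 405, em 460/530 nm); EC50 from Hill fits.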

[16] = qHTS assay for small molecule antagonists of retinoid X receptor alpha signaling (AID 588546; active = well fitted inhibition curve with a large enough effect in the signal ratio, with a control signal flat, not every such curve was filed as active; the % refers to the signal ratio;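 also: cells stimulated with 9-cis-retinoic acid as agonist; % is scaled to controls: 0 for no effect and ±100 for the full control effect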); conditions: HEK293T RXRa-UAS-bla, beta-lactamase ratio, antagonist mode; measured here: W530 green channel, cytotoxicity proxy
Summary of the method: (§2)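 Beta-lactamase reporter inhibition, read as CCF4 fluorescence ratio (ex 405, em 460/530 nm) after 2 h at RT. HEK293T UAS-bla cells, 2500/well, were stimulated with 9-cis-RA at 500 or 100 nM final alongside test compound for 18 h at 37 C.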

[17] = target: Retinoic acid receptor RXR-alpha (Homo sapiens) (UniProt P19793); assay: as above; conditions: HEK293T RXRa-UAS-bla, beta-lactamase ratio, antagonist mode
Summary of the method: as §2

[18] = qHTS assay for small molecule agonists of the antioxidant response element (ARE) signaling pathway (AID 651741; active = well fitted activation curve with a large enough effect in the signal ratio; the % refers to the signal ratio; also: % of control where 0% means no effect)
Summary of the method: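 HepG2 ARE-bla reporter cells, 2,000/well; 5 h settle at 37 C/5% CO2; compound pin transfer (23 nL, DMSO); 16 h at 37 C; LiveBLAzer B/G FRET substrate, 2 h RT; fluorescence intensity read.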

[19] = qHTS assay for small molecule activators of the nuclear factor-kappa B (NF-kB) signaling pathway (AID 651749; active = well fitted activation curve with a large enough effect in the signal ratio; the % refers to the signal ratio; also: series mostly up to about 77 µM; % of control where 0% means no effect); conditions: NF-kB-bla ME-180 cells, beta-lactamase FRET ratio, 16 h; activation: stronger effect = higher value
Summary of the method: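 NF-kB-bla ME-180 cells, 2,000/well; 23 nL compound or DMSO pinned; 16 hr, 37C/5% CO2; beta-lactamase FRET read-out.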

[20] = qHTS assay for environmental chemicals that activate the Aryl hydrocarbon Receptor (AhR) signaling pathway (AID 651777); conditions: 1A2-DRE human hepatoma cells, luciferase, 24 h; activation: stronger effect = higher value; also: % of control where 0% means no effect; nearly all actives have a fitted effect of over 15% in size
Summary of the method: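 Luminescence (One-Glo, 30 min, room temperature) reports AhR-driven luciferase in stably transfected human hepatoma cells bearing DRE and CYP1A2 promoter. Cells (1,200/well) were treated with compound for 24 hr at 37 C in qHTS format.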

[21] = target: Peroxisome proliferator-activated receptor alpha (Homo sapiens) (UniProt Q07869); assay: qHTS assay for small molecule agonists of the peroxisome proliferator-activated receptor alpha (PPARalpha) signaling pathway (AID 651778); conditions: PathHunter PPARalpha complementation, chemiluminescence, 6 h; stronger effect = higher value; also: % of control where 0% means no effect
Summary of the method: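 Enzyme-fragment complementation assay in which ligand-bound PPARalpha translocates and forms an active enzyme that generates chemiluminescence. Cells were plated overnight, exposed to compound for 6 hr at 37 C, and then given detection reagent for 60 min at room temperature.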

[22] = qHTS assay for small molecule agonists of the antioxidant response element (ARE) signaling pathway measured by Nrf2-dependant transcriptional activity - cell viability counter screen (AID 720653; active = well fitted curve in the direction sought with a large enough effect in the repeat runs; an effect the other way counts as inactive or inconclusive; also: % is scaled to controls: 0 for no effect and ±100 for the full control effect); conditions: ARE-bla HepG2 viability, CellTiter-Glo ATP luminescence, 16 h; max response: stronger effect = lower value
Summary of the method: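 ARE-bla HepG2 cells treated with compounds for 16 h at 37C; this counter screen measures viability as intracellular ATP by CellTiter-Glo luminescence after 30 min at room temperature.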

[23] = qHTS assay for cell viability of HEK293 cells (AID 743288); conditions: ATP luminescence (CellTiter-Glo), 18 h; max response: stronger effect = lower value; also: % is scaled to controls: 0 for no effect and ±100 for the full control effect; nearly all actives have a fitted effect of over 50% in size
Summary of the method: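 Steps: plate 2,000 parental HEK293 cells per well; incubate ≥5 h, 37 C; add compounds in DMSO; incubate 18 h, 37 C; add CellTiter-Glo; wait 30 min at room temperature; read luminescence.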

[24] = qHTS assay for cell viability of the p53RE-bla HCT-116 cell line (AID 743292); also: % is scaled to controls: 0 for no effect and ±100 for the full control effect; nearly all actives have a fitted effect of over 55% in size
Summary of the method: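 ATP-based luminescent viability (CellTiter-Glo, 30 min RT) after 16 h compound treatment at 37 C of p53RE-bla HCT-116 cells, seeded at 4,000 cells/well and rested 5 h before dosing.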

[25] = qHTS for Inhibitors of the Functional Ribonucleoprotein Complex (vRNP) of Lassa (LASV) Arenavirus: LASV Primary Screen - GLuc reporter signal (AID 1347082; calls by dose curve; tested in HEK293 reporter line; also: series mostly up to about 57 µM; % is scaled to controls: 0 for no effect and ±100 for the full control effect; nearly all actives have a fitted effect of over 60% in size)
[26] = qHTS for Inhibitors of the Functional Ribonucleoprotein Complex (vRNP) of Lassa (LASV) Arenavirus: Viability assay - alamar blue signal for LASV Primary Screen (AID 1347083; calls by dose curve; tested in HEK293 reporter line; also: series mostly up to about 57 µM; % is scaled to controls: 0 for no effect and ±100 for the full control effect; nearly all actives have a fitted effect of over 80% in size)
[27] = qHTS for Inhibitors of the Functional Ribonucleoprotein Complex (vRNP) of Lymphocytic Choriomeningitis Arenaviruses (LCMV): Viability assay - alamar blue signal for LCMV Primary Screen (AID 1347085; calls by dose curve; tested in HEK293 reporter line; also: series mostly up to about 57 µM; % is scaled to controls: 0 for no effect and ±100 for the full control effect; nearly all actives have a fitted effect of over 80% in size)
[28] = target: Nucleoprotein (Lymphocytic choriomeningitis virus (strain Armstrong)) (UniProt P09992); assay: qHTS for Inhibitors of the Functional Ribonucleoprotein Complex (vRNP) of Lymphocytic Choriomeningitis Arenaviruses (LCMV): LCMV Primary Screen - GLuc reporter signal (AID 1347086; calls by dose curve; also: series mostly up to about 57 µM; % is scaled to controls: 0 for no effect and ±100 for the full control effect; nearly all actives have a fitted effect of over 70% in size)
[29] = target: Nuclear receptor subfamily 1 group I member 2 (Rattus norvegicus) (UniProt Q9R1A7); assay: qHTS assay for small molecule activators of the rat pregnane X receptor (rPXR) signaling pathway (AID 651751; call rule not given here; also: 0% is about no effect); conditions: rPXR reporter cells, luciferase (One-Glo), 24 h
[30] = qHTS assay for small molecule activators of the human pregnane X receptor (PXR) signaling pathway (AID 720659; call rule not given here; also: 0% is about no effect)
[31] = target: Alpha-galactosidase (Coffea arabica) (UniProt Q42656); assay: Counterscreen for Glucocerebrosidase Inhibitors: qHTS Assay for Coffee Bean alpha-Galactosidase at pH 4.5 (AID 957);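 also: series mostly up to about 77 µM; plate controls were enzyme alone for no effect and no enzyme for full effect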
Summary of the method: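 Quantitative HTS of compounds (0.7 nM to 77 uM) against coffee bean alpha-galactosidase at pH 4.5, measuring 4-methylumbelliferone fluorescence released from 80 uM substrate.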

[32] = target: Alpha-galactosidase (Coffea arabica) (UniProt Q42656); assay: Counterscreen for Glucocerebrosidase Inhibitors: qHTS Assay for Coffee Bean alpha-Galactosidase at pH 5.9 (AID 998);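 also: plate controls were uninhibited enzyme for no effect and no-enzyme basal signal for full effect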
Summary of the method: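 Enzyme 2 nM + cpd (0.7 nM–77 uM titration) + 4-MU-alpha-Gal 80 uM, pH 5.9 citrate/Tween-20, RT 20 min, NaOH/glycine stop pH 10, fluor 365/440. Normalized to no-enzyme and full-activity controls; Hill-fit AC50.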

[33] = Inducers of the Endoplasmic Reticulum Stress Response (ERSR) in human glioma: Validation (AID 504836); also: 0% is about no effect
Summary of the method: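 Stably transfected U87-MG glioma cells carrying a GRP78-based luciferase sensor; 16 h compound incubation. Luminescence end-point read 10 min after Bright-Glo addition at room temperature.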

Nucleoprotein (Lymphocytic choriomeningitis virus (strain Armstrong)), sequence (P09992 whole entry, looked up): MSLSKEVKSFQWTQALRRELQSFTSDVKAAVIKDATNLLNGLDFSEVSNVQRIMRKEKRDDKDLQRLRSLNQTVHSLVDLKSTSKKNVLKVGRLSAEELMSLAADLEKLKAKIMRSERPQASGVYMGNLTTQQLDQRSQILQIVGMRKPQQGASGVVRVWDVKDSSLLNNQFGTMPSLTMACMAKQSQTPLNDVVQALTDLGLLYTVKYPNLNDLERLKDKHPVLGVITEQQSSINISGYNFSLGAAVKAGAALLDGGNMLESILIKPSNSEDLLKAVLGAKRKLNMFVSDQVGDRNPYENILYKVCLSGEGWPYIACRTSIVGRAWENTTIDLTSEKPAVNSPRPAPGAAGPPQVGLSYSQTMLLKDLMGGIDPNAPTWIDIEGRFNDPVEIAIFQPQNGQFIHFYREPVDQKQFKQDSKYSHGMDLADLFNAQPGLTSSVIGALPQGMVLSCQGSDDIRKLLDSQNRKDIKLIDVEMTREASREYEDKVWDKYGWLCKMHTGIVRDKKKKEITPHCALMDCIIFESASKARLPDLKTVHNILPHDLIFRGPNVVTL
Alpha-galactosidase (Coffea arabica), sequence (Q42656 whole entry, looked up): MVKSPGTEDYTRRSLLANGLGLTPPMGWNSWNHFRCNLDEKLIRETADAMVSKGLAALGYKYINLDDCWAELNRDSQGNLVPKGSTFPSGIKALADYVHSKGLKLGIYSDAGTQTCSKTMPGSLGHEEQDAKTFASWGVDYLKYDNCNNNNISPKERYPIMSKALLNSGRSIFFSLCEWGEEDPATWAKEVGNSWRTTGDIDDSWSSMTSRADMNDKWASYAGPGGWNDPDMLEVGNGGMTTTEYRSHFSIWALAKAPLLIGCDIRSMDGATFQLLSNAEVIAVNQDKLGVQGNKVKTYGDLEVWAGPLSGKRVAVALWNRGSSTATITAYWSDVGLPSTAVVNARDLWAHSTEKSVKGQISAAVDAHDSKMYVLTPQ
Peroxisome proliferator-activated receptor delta (Homo sapiens), sequence (Q03181 whole entry, looked up): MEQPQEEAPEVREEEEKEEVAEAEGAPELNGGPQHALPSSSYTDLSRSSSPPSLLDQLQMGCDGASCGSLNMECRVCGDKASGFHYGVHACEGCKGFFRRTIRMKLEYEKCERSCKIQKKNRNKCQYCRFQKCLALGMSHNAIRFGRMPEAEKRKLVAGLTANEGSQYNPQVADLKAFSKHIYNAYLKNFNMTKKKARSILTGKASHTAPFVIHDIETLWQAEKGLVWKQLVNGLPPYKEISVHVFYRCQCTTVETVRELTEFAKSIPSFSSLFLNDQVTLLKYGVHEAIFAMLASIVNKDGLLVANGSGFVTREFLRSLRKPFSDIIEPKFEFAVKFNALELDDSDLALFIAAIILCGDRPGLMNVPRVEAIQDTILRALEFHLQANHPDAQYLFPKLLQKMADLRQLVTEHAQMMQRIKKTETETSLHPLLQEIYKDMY
Glucocorticoid receptor (Homo sapiens), sequence (P04150 whole entry, looked up): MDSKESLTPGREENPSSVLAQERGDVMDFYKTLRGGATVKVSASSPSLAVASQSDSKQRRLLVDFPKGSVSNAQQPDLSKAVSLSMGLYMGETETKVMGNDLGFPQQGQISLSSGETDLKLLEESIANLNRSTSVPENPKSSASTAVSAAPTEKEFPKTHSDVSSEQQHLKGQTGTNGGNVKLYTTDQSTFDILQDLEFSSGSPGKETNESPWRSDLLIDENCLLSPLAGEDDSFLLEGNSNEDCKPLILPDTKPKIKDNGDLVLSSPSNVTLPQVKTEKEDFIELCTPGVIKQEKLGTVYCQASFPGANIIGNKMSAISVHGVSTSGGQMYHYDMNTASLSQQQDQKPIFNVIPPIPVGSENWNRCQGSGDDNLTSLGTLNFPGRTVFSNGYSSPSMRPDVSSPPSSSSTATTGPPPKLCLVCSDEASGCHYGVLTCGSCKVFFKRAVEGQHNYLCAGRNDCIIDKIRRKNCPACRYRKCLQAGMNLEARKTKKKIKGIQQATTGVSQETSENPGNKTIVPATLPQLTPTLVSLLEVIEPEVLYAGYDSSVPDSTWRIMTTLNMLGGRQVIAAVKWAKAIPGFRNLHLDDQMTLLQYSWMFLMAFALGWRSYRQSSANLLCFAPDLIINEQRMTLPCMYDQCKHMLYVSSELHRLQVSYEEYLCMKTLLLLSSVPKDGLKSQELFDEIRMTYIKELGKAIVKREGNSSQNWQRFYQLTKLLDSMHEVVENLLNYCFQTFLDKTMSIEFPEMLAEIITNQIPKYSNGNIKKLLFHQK
Retinoic acid receptor RXR-alpha (Homo sapiens), sequence (P19793 whole entry, looked up): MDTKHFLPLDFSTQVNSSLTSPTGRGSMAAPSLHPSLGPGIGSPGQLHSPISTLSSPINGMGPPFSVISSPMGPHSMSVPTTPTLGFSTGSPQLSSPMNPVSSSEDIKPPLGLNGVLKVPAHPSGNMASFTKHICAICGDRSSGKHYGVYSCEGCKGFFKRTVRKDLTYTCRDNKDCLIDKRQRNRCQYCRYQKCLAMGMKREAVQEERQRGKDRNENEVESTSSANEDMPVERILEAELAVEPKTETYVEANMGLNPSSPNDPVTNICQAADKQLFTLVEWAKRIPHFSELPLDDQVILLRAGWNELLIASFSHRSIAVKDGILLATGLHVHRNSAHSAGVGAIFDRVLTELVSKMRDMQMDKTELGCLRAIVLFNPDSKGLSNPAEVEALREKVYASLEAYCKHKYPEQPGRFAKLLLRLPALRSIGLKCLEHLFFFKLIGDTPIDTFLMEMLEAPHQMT
Vitamin D3 receptor (Homo sapiens), sequence (P11473 whole entry, looked up): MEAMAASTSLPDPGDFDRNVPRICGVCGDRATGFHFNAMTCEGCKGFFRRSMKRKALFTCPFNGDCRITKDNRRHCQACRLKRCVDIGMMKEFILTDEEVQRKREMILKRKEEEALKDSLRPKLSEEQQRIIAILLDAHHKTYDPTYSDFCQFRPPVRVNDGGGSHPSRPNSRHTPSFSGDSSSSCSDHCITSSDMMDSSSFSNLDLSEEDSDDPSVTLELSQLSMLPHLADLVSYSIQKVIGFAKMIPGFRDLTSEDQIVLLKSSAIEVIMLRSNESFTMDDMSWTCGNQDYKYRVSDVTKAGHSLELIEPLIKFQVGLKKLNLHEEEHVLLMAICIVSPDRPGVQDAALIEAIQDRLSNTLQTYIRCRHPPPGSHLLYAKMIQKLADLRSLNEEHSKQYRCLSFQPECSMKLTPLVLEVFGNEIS
Peroxisome proliferator-activated receptor gamma (Homo sapiens), sequence (P37231 whole entry, looked up): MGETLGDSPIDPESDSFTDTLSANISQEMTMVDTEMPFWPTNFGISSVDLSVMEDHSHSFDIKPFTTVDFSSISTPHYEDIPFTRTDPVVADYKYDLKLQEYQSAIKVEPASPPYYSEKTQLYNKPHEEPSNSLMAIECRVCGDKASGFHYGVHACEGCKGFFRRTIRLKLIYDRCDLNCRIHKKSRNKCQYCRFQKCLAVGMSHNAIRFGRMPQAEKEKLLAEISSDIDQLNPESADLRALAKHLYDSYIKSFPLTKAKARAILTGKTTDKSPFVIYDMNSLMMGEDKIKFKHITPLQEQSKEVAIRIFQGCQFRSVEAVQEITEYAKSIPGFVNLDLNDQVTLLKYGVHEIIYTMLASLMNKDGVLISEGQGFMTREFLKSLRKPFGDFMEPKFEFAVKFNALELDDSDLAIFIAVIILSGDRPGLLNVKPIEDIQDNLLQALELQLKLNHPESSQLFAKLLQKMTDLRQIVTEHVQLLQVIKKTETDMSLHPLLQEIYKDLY
Bile acid receptor (Homo sapiens), sequence (Q96RI1 whole entry, looked up): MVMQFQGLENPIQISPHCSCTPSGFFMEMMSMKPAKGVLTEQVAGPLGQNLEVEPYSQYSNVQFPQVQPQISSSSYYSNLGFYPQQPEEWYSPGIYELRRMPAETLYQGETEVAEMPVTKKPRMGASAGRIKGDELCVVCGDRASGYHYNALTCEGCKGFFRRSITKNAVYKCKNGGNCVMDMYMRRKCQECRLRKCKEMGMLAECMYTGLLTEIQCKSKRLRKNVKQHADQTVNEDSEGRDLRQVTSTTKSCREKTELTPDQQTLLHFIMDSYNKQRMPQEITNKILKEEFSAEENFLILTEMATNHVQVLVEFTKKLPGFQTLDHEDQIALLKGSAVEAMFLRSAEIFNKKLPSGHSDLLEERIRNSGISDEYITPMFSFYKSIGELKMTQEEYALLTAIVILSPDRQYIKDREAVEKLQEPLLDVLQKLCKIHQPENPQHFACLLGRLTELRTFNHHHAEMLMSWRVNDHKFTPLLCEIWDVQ
Estrogen receptor (Homo sapiens), sequence (P03372 whole entry, looked up): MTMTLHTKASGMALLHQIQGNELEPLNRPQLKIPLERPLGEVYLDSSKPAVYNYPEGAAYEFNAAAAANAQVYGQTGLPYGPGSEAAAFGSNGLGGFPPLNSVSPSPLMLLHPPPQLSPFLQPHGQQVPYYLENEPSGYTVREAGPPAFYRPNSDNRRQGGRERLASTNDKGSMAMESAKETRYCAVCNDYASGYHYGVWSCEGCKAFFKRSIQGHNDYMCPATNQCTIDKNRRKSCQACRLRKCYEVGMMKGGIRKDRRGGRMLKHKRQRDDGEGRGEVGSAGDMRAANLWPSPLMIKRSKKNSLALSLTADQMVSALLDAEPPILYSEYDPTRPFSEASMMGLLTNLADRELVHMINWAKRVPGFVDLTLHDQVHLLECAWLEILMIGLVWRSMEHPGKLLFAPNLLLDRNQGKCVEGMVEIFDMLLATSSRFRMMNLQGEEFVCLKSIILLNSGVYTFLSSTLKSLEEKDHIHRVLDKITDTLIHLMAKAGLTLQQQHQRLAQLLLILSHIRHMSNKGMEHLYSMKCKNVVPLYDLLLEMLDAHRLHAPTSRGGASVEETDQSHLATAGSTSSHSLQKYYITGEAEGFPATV

CCOP(=S)(OCC)SCSCC
inactive: Potency [1] | Potency [2] | activation [3] 1.79% | activation [4] -1.34% | Potency [5] | Potency [6] | outcome [8] | outcome [9] | Potency [10] | outcome [11] | Potency [12] | outcome [14] | Potency [15] | max response [17] -2.19% | Potency [18] | activation [19] -1.47% | activation [20] 2.07% | max response [21] -0.311% | max response [22] 6.11% | max response [23] -10.1% | outcome [24] | Potency [25] | Potency [26] | Potency [27] | Potency [28] | max response [29] 5.3% | outcome [30]
-8.57%: max response [13]
1.66%: max response [7]
-4.53%: max response [16]

Nc1ncnc2c1ncn2C1CCCC1
inactive: outcome [31] | outcome [32] | outcome [33] | Potency [25] | Potency [26] | Potency [27] | Potency [28]

N=C(N)SCCc1ccc(CCSC(=N)N)cc1
inactive: outcome [31] | outcome [32] | outcome [33] | Potency [25] | Potency [26] | Potency [27] | Potency [28]

O=Nc1ccc2oc(=O)ccc2c1
inactive: outcome [31] | outcome [32] | outcome [33] | Potency [25] | Potency [26] | Potency [27] | Potency [28]

Source: PubChem BioAssay (NCATS)
